# From PubChem BioAssay (EPA / NIEHS)
# The source made the active and inactive calls. The calls were made as follows: active = hit-call score of the fitted dose curve at least 0.9, where 1 is the maximum; inactive = score below 0.9.
# How the values were obtained:
# [1] = ATG_AP_1_CIS: Attagene CIS-FACTORIAL HepG2 Assay for human Activator Protein 1 (AP-1) (AID 2282931); conditions: HepG2 Attagene cis-factorial AP-1 reporter mRNA; actives raise or lower the signal
# In short: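 HepG2, transient cis-reporter transfection; 24 h; readout RT-PCR/CE fluorescence; DMSO baseline, gain and loss fitted.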
# [2] = ATG_AP_2_CIS: Attagene CIS-FACTORIAL HepG2 Assay for human Activator Protein 2 (AP-2) (AID 2282932); conditions: HepG2 AP-2 cis-reporter, Attagene transcription factor profiling; actives raise or lower the signal
# In short: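 Step one: transient transfection of HepG2 with reporter transcription units. Step two: 24 h chemical exposure. Step three: RNA extraction, RT-PCR, labelled fragment analysis by capillary electrophoresis; DMSO serves as baseline.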
# [3] = ATG_BRE_CIS: Attagene CIS-FACTORIAL HepG2 Assay for human Bone Morphogenetic Protein (BMP) Response Element (BRE) (AID 2282933); conditions: HepG2 BMP response element reporter, Attagene transcription factor profiling; actives raise or lower the signal
# In short: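 Multiplexed cis-reporter assay, HepG2, 24 h exposure. mRNA from reporter units quantified via RT-PCR/CE; DMSO baseline; bidirectional curve fit.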
# [4] = biological target: Retinoic acid receptor alpha (Homo sapiens) (UniProt P10276); assay: ATG_DR5_RAR_CIS: Attagene CIS-FACTORIAL HepG2 Assay for human Retinoic Acid Receptor Alpha (RARE), DR5 submotif (AID 2282934); conditions: HepG2 Attagene cis-factorial RARE DR5 reporter, mRNA; actives raise or lower the signal
# Chain of Retinoic acid receptor alpha (Homo sapiens) (P10276 whole entry, looked up): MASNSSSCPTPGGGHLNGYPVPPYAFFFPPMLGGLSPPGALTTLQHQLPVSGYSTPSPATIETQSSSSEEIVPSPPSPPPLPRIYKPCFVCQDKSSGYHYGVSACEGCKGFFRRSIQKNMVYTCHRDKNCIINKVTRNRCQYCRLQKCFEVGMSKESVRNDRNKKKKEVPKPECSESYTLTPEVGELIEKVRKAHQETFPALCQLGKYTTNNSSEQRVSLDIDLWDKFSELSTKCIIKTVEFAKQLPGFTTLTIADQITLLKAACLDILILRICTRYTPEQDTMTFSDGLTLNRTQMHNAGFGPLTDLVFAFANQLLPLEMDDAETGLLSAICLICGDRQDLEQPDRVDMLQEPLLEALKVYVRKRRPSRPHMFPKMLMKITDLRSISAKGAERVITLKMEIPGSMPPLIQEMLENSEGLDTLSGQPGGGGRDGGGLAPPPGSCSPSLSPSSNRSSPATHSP
# In short: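 Reporter transcripts from a DR5-regulated unit, measured via RT-PCR plus capillary electrophoresis, reflect endogenous RAR activity in transiently transfected human HepG2 liver cells. Exposure lasted 24 h; gain or loss of signal scored against DMSO.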
# [5] = biological target: Transcription factor E2F1 (Homo sapiens) (UniProt Q01094); assay: ATG_E2F_CIS: Attagene CIS-FACTORIAL HepG2 Assay for human E2F Transcription Factor 1 (AID 2282935); conditions: HepG2 Attagene cis-reporter, E2F reporter RNA transcripts; actives raise or lower the signal
# Chain of Transcription factor E2F1 (Homo sapiens) (Q01094 whole entry, looked up): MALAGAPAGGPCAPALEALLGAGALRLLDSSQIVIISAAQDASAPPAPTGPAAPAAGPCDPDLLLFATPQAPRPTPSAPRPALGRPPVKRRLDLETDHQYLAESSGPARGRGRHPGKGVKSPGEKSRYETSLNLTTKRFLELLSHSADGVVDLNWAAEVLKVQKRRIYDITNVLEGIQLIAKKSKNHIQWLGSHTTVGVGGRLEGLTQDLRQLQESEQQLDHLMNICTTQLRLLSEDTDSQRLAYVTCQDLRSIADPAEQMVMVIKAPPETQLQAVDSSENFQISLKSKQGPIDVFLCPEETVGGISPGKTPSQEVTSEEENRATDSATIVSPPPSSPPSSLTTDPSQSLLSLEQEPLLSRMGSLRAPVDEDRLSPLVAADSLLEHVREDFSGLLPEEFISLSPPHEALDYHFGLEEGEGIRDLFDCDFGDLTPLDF
# In short: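 Total RNA from 24 h-treated, reporter-transfected HepG2 cells undergoes DNase I treatment, oligo(dT) reverse transcription, PCR and 6-FAM primer extension before capillary electrophoresis.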
# [6] = ATG_M_61_CIS: Attagene CIS-FACTORIAL HepG2 Assay for M61 Transcription Factor (Internal Marker) (AID 2282937); conditions: HepG2 Attagene CIS-FACTORIAL M61 internal marker reporter; actives raise or lower the signal
# In short: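 Transfect HepG2 with MRTUs; dose 24 h; isolate RNA; reverse-transcribe with DNase I treatment; PCR-amplify, FAM-label and cut with HpaI for 2 h at 37 C; resolve by CE. Bidirectional fitting against DMSO.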
# [7] = ATG_EGR_CIS: Attagene CIS-FACTORIAL HepG2 Assay for human Early Growth Response 1 (EGR1) (AID 2282938); conditions: HepG2 Attagene CIS-FACTORIAL EGR reporter mRNA; actives raise or lower the signal
# In short: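 After a 24 h treatment of transiently transfected HepG2 cells, total RNA was reverse-transcribed and reporter sequences PCR-amplified, labelled and run on capillary electrophoresis. Reporters sit under cis-regulatory promoters sensing endogenous factors.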
# [8] = ATG_M_19_CIS: Attagene CIS-FACTORIAL HepG2 Assay for M19 Transcription Factor (Internal Marker) (AID 2282939); conditions: HepG2 Attagene CIS-FACTORIAL M19 internal marker reporter; actives raise or lower the signal
# In short: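 Signals come from fluorescence of labelled reporter-specific PCR fragments resolved by capillary electrophoresis, following 24 h treatment of HepG2 cells transfected with cis-promoter reporter units; activity was fitted in both directions relative to DMSO.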
# [9] = ATG_ERE_CIS: Attagene CIS-FACTORIAL HepG2 Assay for Estrogen Response Element (ERE) (AID 2282940); conditions: HepG2 ERE cis-reporter, Attagene RNA transcript; actives raise or lower the signal
# In short: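 Fluorescence of capillary-separated, FAM-labelled reporter cDNA fragments indicates reporter mRNA levels in HepG2 cells exposed to chemicals for 24 h. Transient transfection with cis-regulated units; data fitted in both directions against DMSO.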
# [10] = ATG_Ets_CIS: Attagene CIS-FACTORIAL HepG2 Assay for human Erythroblast Transformation Specific (ETS) (AID 2282941); conditions: HepG2 ETS cis-reporter transcription, actives raise or lower the signal
# In short: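 HepG2 cells transiently transfected with cis-promoter reporter transcription units were dosed for 24 h; reporter mRNA was measured by RT-PCR, 6-FAM primer extension, HpaI digestion and capillary electrophoresis, with bidirectional fitting against DMSO baseline.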
# [11] = biological target: Hepatocyte nuclear factor 3-beta (Homo sapiens) (UniProt Q9Y261); assay: ATG_FoxA2_CIS: Attagene CIS-FACTORIAL HepG2 Assay for human Forkhead box A2 (FOXA2) (AID 2282942); conditions: HepG2 cis-reporter transcription factor activity, 24 h; actives raise or lower the signal
# Chain of Hepatocyte nuclear factor 3-beta (Homo sapiens) (Q9Y261 whole entry, looked up): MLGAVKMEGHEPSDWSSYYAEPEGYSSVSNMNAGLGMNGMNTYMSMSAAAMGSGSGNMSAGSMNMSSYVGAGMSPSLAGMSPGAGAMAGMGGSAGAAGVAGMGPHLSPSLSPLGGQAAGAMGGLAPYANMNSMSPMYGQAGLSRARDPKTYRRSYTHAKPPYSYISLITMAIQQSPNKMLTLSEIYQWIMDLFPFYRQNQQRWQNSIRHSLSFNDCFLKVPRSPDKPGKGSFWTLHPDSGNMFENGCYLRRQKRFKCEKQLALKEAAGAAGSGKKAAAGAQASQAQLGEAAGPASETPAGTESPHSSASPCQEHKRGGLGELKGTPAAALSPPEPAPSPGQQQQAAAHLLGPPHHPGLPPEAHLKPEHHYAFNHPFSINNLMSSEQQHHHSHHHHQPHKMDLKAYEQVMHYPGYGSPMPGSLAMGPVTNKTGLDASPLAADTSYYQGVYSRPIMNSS
# In short: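 24 h dosing of HepG2 bearing cis-reporter constructs; mRNA readout by RT-PCR/CE fluorescence; bidirectional fit, DMSO baseline.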
# [12] = ATG_FoxO_CIS: Attagene CIS-FACTORIAL HepG2 Assay for human Forkhead box O (FoxO) (AID 2282943); conditions: HepG2 Attagene cis-reporter, FoxO element, mRNA; actives raise or lower the signal
# In short: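 Endogenous transcription factor activity read from multiplexed cis-promoter reporter transcripts in transiently transfected HepG2, 24 h after dosing. Reporter RNA measured via RT-PCR plus capillary electrophoresis of FAM-labeled products; gain or loss relative to DMSO.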
# [13] = ATG_GLI_CIS: Attagene CIS-FACTORIAL HepG2 Assay for human Zinc Finger Protein GLI1 (AID 2282945); conditions: HepG2, Attagene cis-factorial reporter mRNA, GLI element; actives raise or lower the signal
# In short: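 Bidirectional curve fits relative to DMSO, using reporter mRNA levels from RT-PCR plus capillary electrophoresis. Cells were HepG2 transiently carrying cis-regulated reporter constructs, harvested 24 h after dosing.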
# [14] = ATG_GRE_CIS: Attagene CIS-FACTORIAL HepG2 Assay for human Glucocorticoid Response Elements (GRE) (AID 2282947); conditions: HepG2 GRE cis-reporter, Attagene multiplex mRNA; actives raise or lower the signal
# In short: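 Assay uses human hepatoma HepG2 cells transfected with cis-promoter reporter units, exposed 24 h. mRNA from reporters detected by RT-PCR plus capillary electrophoresis; DMSO serves as negative control and baseline.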
# [15] = ATG_ISRE_CIS: Attagene CIS-FACTORIAL HepG2 Assay for human Interferon Regulatory Factor 1 (IRF1) binding to an Interferon-Stimulated Response Element (ISRE) (AID 2282948); conditions: HepG2 ISRE cis-reporter (Attagene), mRNA transcription readout; actives raise or lower the signal
# In short: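 HepG2 cells transiently transfected with multiplexed cis-promoter reporter units; after 24 h compound exposure, reporter mRNA quantified by RT-PCR, FAM labelling, HpaI digestion and capillary electrophoresis. Bidirectional fit versus DMSO baseline.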
# [16] = ATG_M_32_CIS: Attagene CIS-FACTORIAL HepG2 Assay for M32 Transcription Factor (Internal Marker) (AID 2282949); conditions: HepG2 Attagene cis-factorial M32 reporter, mRNA; actives raise or lower the signal;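 also: background control marker of the multiplexed CIS panel rather than a real target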
# In short: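 Internal background marker read-out: RT-PCR/capillary electrophoresis fluorescence of reporter transcripts from transiently transfected HepG2 cells after 24 h chemical exposure. Activity fitted bidirectionally relative to DMSO negative control.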
# [17] = ATG_M_06_CIS: Attagene CIS-FACTORIAL HepG2 Assay for M06 Transcription Factor (Internal Marker) (AID 2282950); conditions: HepG2 Attagene CIS-FACTORIAL M06 internal marker reporter; actives raise or lower the signal
# In short: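 HepG2 liver cells, 24 h exposure. Reporter transcripts from transfected cis-element constructs quantified by RT-PCR/capillary electrophoresis fluorescence. Bidirectional curve fit against DMSO.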
# [18] = ATG_GATA_CIS: Attagene CIS-FACTORIAL HepG2 Assay for human GATA Binding Protein (AID 2282944); conditions: HepG2 GATA cis-element reporter, Attagene multiplex mRNA; actives raise or lower the signal
# In short: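 After transfecting HepG2 cells with multiple cis-regulated reporter units, chemicals are dosed for 24 h; isolated RNA undergoes RT-PCR and fluorescent labeling before capillary electrophoresis, with activity expressed against DMSO.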
# [19] = biological target: Bile acid receptor (Homo sapiens) (UniProt Q96RI1); assay: ATG_IR1_CIS: Attagene CIS-FACTORIAL HepG2 Assay for human Nuclear Receptor Subfamily 1 Group H Member 4 (NR1H4), IR1 submotif (AID 2282946); conditions: IR1 reporter transcription, actives raise or lower the signal
# Chain of Bile acid receptor (Homo sapiens) (Q96RI1 whole entry, looked up, the tested form may be a part): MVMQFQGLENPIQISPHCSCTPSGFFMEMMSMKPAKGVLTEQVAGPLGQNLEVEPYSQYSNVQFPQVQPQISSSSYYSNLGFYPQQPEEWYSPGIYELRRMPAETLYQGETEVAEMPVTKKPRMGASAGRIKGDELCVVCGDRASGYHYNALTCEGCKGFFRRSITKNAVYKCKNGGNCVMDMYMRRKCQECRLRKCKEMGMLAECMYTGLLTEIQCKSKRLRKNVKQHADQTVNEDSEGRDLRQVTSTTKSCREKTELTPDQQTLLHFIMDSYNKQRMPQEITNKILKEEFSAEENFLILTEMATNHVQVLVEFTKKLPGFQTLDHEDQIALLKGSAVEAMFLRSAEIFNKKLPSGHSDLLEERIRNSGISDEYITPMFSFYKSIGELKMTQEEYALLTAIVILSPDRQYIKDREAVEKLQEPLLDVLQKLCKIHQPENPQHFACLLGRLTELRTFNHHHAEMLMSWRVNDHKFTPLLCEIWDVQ
# In short: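 Cells (human HepG2) carry transiently transfected cis-promoter reporter transcription units. Compounds are incubated 24 h, total RNA is reverse-transcribed and amplified, and labelled fragments are resolved by capillary electrophoresis. Curves use DMSO as baseline.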
# [20] = ATG_E_Box_CIS: Attagene CIS-FACTORIAL HepG2 Assay for human Enhancer Box (E-box) (AID 2282936); conditions: HepG2 E-box cis-reporter transcription, actives raise or lower the signal
# In short: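 DMSO served as negative control and baseline for bidirectional fitting. Human hepatoma HepG2 cells, transiently transfected with cis-reporter constructs, were dosed 24 h; reporter mRNA read by RT-PCR and capillary electrophoresis.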
smiles,measurement,setting,value
CCN(CCO)CCO,outcome,[1],inactive
same,outcome,[2],inactive
same,outcome,[3],inactive
same,outcome,[4],inactive
same,outcome,[5],inactive
same,outcome,[6],inactive
same,outcome,[7],inactive
same,outcome,[8],inactive
same,outcome,[9],inactive
same,outcome,[10],inactive
same,outcome,[11],inactive
same,outcome,[12],inactive
same,outcome,[13],inactive
same,outcome,[14],inactive
same,outcome,[15],inactive
same,outcome,[16],inactive
same,outcome,[17],inactive
C=CCOC(F)(C(F)(F)F)C(F)(F)F,outcome,[1],inactive
same,outcome,[2],inactive
same,outcome,[3],inactive
same,outcome,[4],inactive
same,outcome,[5],inactive
same,outcome,[6],inactive
same,outcome,[7],inactive
same,outcome,[8],inactive
same,outcome,[9],inactive
same,outcome,[10],inactive
same,outcome,[11],inactive
same,outcome,[12],inactive
same,outcome,[18],inactive
same,outcome,[13],inactive
same,outcome,[19],inactive
same,outcome,[14],inactive
same,outcome,[15],inactive
same,outcome,[16],inactive
same,outcome,[17],inactive
Nc1cccnc1,outcome,[1],inactive
same,outcome,[2],inactive
same,outcome,[3],inactive
same,outcome,[4],inactive
same,outcome,[5],inactive
same,outcome,[20],inactive
same,outcome,[8],inactive
same,outcome,[9],inactive
same,outcome,[10],inactive
same,outcome,[11],inactive
same,outcome,[12],inactive
same,outcome,[18],inactive
same,outcome,[13],inactive
same,outcome,[19],inactive
same,outcome,[15],inactive
same,outcome,[16],inactive
same,outcome,[17],inactive
O=C(Cl)OCCOCCOC(=O)Cl,outcome,[1],inactive
same,outcome,[2],inactive
same,outcome,[3],inactive
same,outcome,[4],inactive
same,outcome,[5],inactive
same,outcome,[6],inactive
same,outcome,[7],inactive
same,outcome,[8],inactive
same,outcome,[9],inactive
same,outcome,[10],inactive
same,outcome,[11],inactive
same,outcome,[12],inactive
same,outcome,[18],inactive
same,outcome,[13],inactive
same,outcome,[14],inactive
same,outcome,[15],inactive
same,outcome,[16],inactive
O=C(N[C@H]1CN2CCC1CC2)c1ccc2c(c1)OCCO2,outcome,[1],inactive
same,outcome,[2],inactive
same,outcome,[3],inactive
same,outcome,[4],inactive
same,outcome,[5],inactive
same,AC50,[20],72.7 µM (active)
same,outcome,[6],inactive
same,outcome,[8],inactive
same,outcome,[10],inactive
same,outcome,[11],inactive
same,outcome,[12],inactive
same,outcome,[18],inactive
same,outcome,[13],inactive
same,outcome,[14],inactive
same,outcome,[15],inactive
same,outcome,[16],inactive
same,outcome,[17],inactive
O=[N+]([O-])c1cc([As](=O)(O)O)ccc1O,outcome,[1],inactive
same,outcome,[2],inactive
same,outcome,[3],inactive
same,outcome,[4],inactive
same,outcome,[5],inactive
same,outcome,[20],inactive
same,outcome,[7],inactive
same,outcome,[9],inactive
same,outcome,[10],inactive
same,outcome,[11],inactive
same,outcome,[12],inactive
same,outcome,[18],inactive
same,outcome,[13],inactive
same,outcome,[14],inactive
same,outcome,[15],inactive
same,outcome,[16],inactive
same,outcome,[17],inactive
C=CC(=O)OCC(COC(=O)C=C)(COC(=O)C=C)COC(=O)C=C,AC50,[1],33.4 µM (active)
same,AC50,[2],33.4 µM (active)
same,outcome,[3],inactive
same,outcome,[4],inactive
same,outcome,[5],inactive
same,AC50,[20],7.14 µM (active)
same,AC50,[7],8.31 µM (active)
same,outcome,[8],inactive
same,outcome,[9],inactive
same,AC50,[10],33.4 µM (active)
same,outcome,[11],inactive
same,AC50,[12],8.71 µM (active)
same,outcome,[18],inactive
same,outcome,[13],inactive
same,AC50,[19],12.2 µM (active)
same,outcome,[14],inactive
same,AC50,[15],5.34 µM (active)
same,outcome,[16],inactive
same,outcome,[17],inactive
O=C(NC(=O)c1c(F)cccc1F)Nc1cc(Cl)c(F)c(Cl)c1F,outcome,[1],inactive
same,outcome,[2],inactive
same,outcome,[3],inactive
same,outcome,[4],inactive
same,outcome,[5],inactive
same,outcome,[20],inactive
same,outcome,[7],inactive
same,outcome,[9],inactive
same,outcome,[10],inactive
same,outcome,[11],inactive
same,outcome,[12],inactive
same,outcome,[18],inactive
same,outcome,[13],inactive
same,outcome,[14],inactive
same,outcome,[15],inactive
same,outcome,[16],inactive
same,outcome,[17],inactive
